Measurements: PubChem BioAssay
Several values for one entry are separate records, joined by “and”; a condition that tells them apart may be missing. Equal values may be shown once. Activity calls are given as the source filed them.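 Rule for the calls, unless noted: active = normalized viability below 100% at a tested concentration; inactive = the rest.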

What was measured:
[1] = P. berghei load reduction in hepatocytes – cell-based, HepG2, luciferase luminescence, HepG2 viability, primary screen (AID 624349; in the data active = parasite load remaining mostly below about 12%, no sharp cut-off; inactive = mostly above about 10%;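 note: 100% = mean of DMSO negative control wells on the same plate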); settings: P. berghei liver stage in HepG2, luciferase luminescence, concentration not given here; parasite load remaining: stronger effect = lower value; viability: measured here: HepG2 viability without parasites
[2] = Wnt pathway potentiators raising nuclear beta-catenin – imaging, WNT3A-conditioned medium, mouse C2C12, NPC library, primary screen (AID 1117326; in the data active = nuclear beta-catenin stimulation mostly above about 4.2%, no sharp cut-off; inactive = mostly below about 10%); settings: stronger effect = higher value
[3] = stimulators of insulin release from INS-1E, primary screen, cell-based, 5 mM glucose, NPC library (AID 1117329;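 active = compound raises insulin release from rat beta cells at 5 mM glucose, no numeric limit stated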); settings: rat INS-1E insulin secretion, at 10 µM, stronger effect = higher value
[4] = growth inhibition of GSK3B-pretreated HCT116 cells – cell-based, CellTiter-Glo, 0.2 to 20 µM (AID 1117336;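 active = compounds lowering colon cancer cell viability after pretreatment blocking the GSK3B kinase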); settings: HCT116 viability after GSK3B inhibitor, at 20 µM, stronger effect = higher value
[5] = inhibition of endothelial tube formation, primary screen, imaging, VEGF stimulated, CD31 staining, tube area, NPC library (AID 1117340;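 active = compound that reduces growth-factor-driven endothelial tube area in a mixed cell culture, no cutoff stated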); settings: VEGF-stimulated ADSC/ECFC co-culture, at 10 µM, stronger effect = higher value
[6] = GLP1 release stimulators, primary, NCI-H716, NPC library (AID 1117341;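 active = compound raises GLP1 secretion from the human gut endocrine cells, with no numeric limit stated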); settings: NCI-H716 cells, at 10 µM, stronger effect = higher value
[7] = HCT116 colon cancer cell growth inhibition, primary screen, CellTiter-Glo luminescence, NPC library (AID 1117342;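 active = compounds that lower survival of HCT116 colon cancer cells in the luminescence readout, no numeric limit stated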); settings: at 20 µM (top of the series)
[8] = reduced SW480 viability measured with CellTiter-Glo, NPC library, primary (AID 1117343;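 active = compounds that lower viability of the colon cancer cells in the luminescence readout, with no numeric limit stated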); settings: CellTiter-Glo luminescence; at 20 µM (top of the series) unless noted
[9] = NPC library primary testing for decreased DLD-1 cell viability via CellTiter-Glo (AID 1117346;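 active = compounds that lower survival of DLD-1 colon cancer cells in the luminescence readout, no cutoff given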); settings: DLD-1 viability, CellTiter-Glo luminescence; at 20 µM (top of the series)
[10] = EMT-state selective cytotoxicity in co-culture – imaging, PC-3E GFP, TEM4-18 mCherry, primary screen (AID 1345086;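 active = compounds killing one labelled cell type while sparing the other, by normalised counts and ratio limits, not self-fluorescent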;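 for all read-outs here: cells exposed to compound for 72 h before imaging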;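 for red/green cell ratio (normalised): normalised mesenchymal count divided by normalised epithelial count so high means epithelial killing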); settings: PC-3E GFP / TEM4-18 mCherry co-culture, imaging cell counts, at 1 µM; for red/green cell ratio (normalised): actives lie on both sides, counts scaled to control wells, 1 = unselective
[11] = viability loss with induced miR-34 in A549 – imaging, A549 dox-inducible miR-34, nuclei and caspase counts, primary screen (AID 1347080;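 active = compounds whose cell count with miR-34 switched on is under 0.7 times the count with it off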); settings: A549 miR-34 inducible, Hoechst nuclei count, 48 h
[12] = MELAS cybrid and Rieske KO viability enhancers – cell-based, MELAS cybrids, Rieske KO mouse fibroblasts, CellTiter-Glo, primary screen (AID 1508586;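 active = mean z-score across replicates of 1.96 or higher in either the MELAS or the Rieske mutant cell line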;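 note: z relative to plate mean and SD of compound and empty wells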); settings: low glucose
[13] = drug combination growth inhibition, ovarian cancer – cell-based, oncology-focused library, rucaparib conditional, profiling panel (AID 1508598); settings: patient-derived ovarian cancer cells, CellTiter-Glo viability, 144 h, stronger effect = lower value
[14] = molecular target: NAD(+) hydrolase SARM1 (Homo sapiens) (UniProt Q6SZW1); assay: blocking NAD cleavage by SARM1 SAM-TIR – cell lysate, NAD-Glo luminescence (AID 1508614;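 active = compound whose remaining NAD level is above about 45 nM, limit read from the data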;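 note: higher remaining NAD means stronger inhibition of SARM1 NADase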); settings: SAM-TIR HEK293T lysate NADase, at 1 µM, stronger effect = higher value
NAD(+) hydrolase SARM1 (Homo sapiens), sequence (Q6SZW1 whole entry, looked up): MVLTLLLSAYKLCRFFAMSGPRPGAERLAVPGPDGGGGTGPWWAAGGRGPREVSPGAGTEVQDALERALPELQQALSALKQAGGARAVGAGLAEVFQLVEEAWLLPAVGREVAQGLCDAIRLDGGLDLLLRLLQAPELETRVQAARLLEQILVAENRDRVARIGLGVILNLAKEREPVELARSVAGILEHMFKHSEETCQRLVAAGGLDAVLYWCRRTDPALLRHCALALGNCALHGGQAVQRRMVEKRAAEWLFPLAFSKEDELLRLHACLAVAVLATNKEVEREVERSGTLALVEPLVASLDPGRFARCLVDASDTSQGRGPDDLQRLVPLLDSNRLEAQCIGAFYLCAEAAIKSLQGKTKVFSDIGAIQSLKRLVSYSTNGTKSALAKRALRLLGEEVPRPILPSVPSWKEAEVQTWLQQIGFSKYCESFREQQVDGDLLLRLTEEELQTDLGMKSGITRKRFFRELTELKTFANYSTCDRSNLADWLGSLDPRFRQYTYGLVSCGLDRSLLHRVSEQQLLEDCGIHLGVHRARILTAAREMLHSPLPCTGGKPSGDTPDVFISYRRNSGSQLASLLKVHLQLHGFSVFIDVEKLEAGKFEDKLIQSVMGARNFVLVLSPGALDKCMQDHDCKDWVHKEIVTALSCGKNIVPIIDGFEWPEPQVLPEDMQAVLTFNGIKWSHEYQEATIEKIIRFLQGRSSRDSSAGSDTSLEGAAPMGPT

[15] = measured here: epithelial PC-3E GFP cell survival
[16] = measured here: mesenchymal TEM4-18 mCherry cell survival
[17] = stronger effect = lower value, cell number ratio, induced over uninduced
[18] = measured here: relative caspase fold change +Dox/-Dox
[19] = measured here: total cells with miR-34 induction, stronger effect = lower value
[20] = measured here: total cells without miR-34 induction
[21] = MELAS cybrid survival, CellTiter-Glo 48 h, stronger effect = higher value
[22] = Rieske KO mouse fibroblast survival, CellTiter-Glo 72 h

COc1c(C)c2c(c(O)c1C/C=C(\C)CCC(=O)OCCN1CCOCC1)C(=O)OC2
1.62: z-score [12, 22]
active: viability decrease [4] 98.3% | tube area decrease [5] 79.8% | inhibition of viability [7] 83.9% | viability decrease (inhibition) [8] 71.8% | viability decrease (inhibition) [9] 53.3% | viability ([13]; at 0.000305 µM, OCI-P5x cells, with rucaparib 20 µM, 100% = cells with rucaparib alone) 90.9% | viability ([13]; at 0.00122 µM, OCI-P5x cells, with rucaparib 20 µM, 100% = cells with rucaparib alone) 95.2% | viability ([13]; at 0.0781 µM, OCI-P5x cells, without rucaparib) 87.7% | viability ([13]; at 0.313 µM, OCI-P5x cells, with rucaparib 20 µM, 100% = cells with rucaparib alone) 89.1% | viability ([13]; at 0.313 µM, OCI-P5x cells, without rucaparib) 63.2% | viability ([13]; at 1.25 µM, OCI-P5x cells, with rucaparib 20 µM, 100% = cells with rucaparib alone) 74.3% | viability ([13]; at 1.25 µM, OCI-P5x cells, without rucaparib) 42.1% | viability ([13]; at 5 µM, OCI-C5x cells, with rucaparib 10 µM, 100% = cells with rucaparib alone) 69% | viability ([13]; at 5 µM, OCI-C5x cells, without rucaparib) 52.7% | viability ([13]; at 5 µM, OCI-P5x cells, with rucaparib 20 µM, 100% = cells with rucaparib alone) 52.6% | viability ([13]; at 5 µM, OCI-P5x cells, without rucaparib) 30.9%
28.6%: nuclear beta-catenin stimulation ([2]; stimulation, at 2 µM)
140%: viability [1]
3240: cell count [11, 20]
inactive: parasite load remaining [1] 10.4% | nuclear beta-catenin stimulation ([2]; at 10 µM) 19.6% | insulin secretion stimulation [3] 1.7% | GLP1 secretion stimulation [6] 0.3% | red/green cell ratio (normalised) [10] 0.71 | fold change [11, 17] 0.954 | z-score [12, 21] -0.954 | viability ([13]; at 0.000305 µM, OCI-C5x cells, with rucaparib 10 µM, 100% = cells with rucaparib alone) 104% | viability ([13]; at 0.000305 µM, OCI-C5x cells, without rucaparib) 112% | viability ([13]; at 0.000305 µM, OCI-P5x cells, without rucaparib) 100% | viability ([13]; at 0.00122 µM, OCI-C5x cells, with rucaparib 10 µM, 100% = cells with rucaparib alone) 119% | viability ([13]; at 0.00122 µM, OCI-C5x cells, without rucaparib) 108% | viability ([13]; at 0.00122 µM, OCI-P5x cells, without rucaparib) 104% | viability ([13]; at 0.00488 µM, OCI-C5x cells, with rucaparib 10 µM, 100% = cells with rucaparib alone) 122% | viability ([13]; at 0.00488 µM, OCI-C5x cells, without rucaparib) 110% | viability ([13]; at 0.00488 µM, OCI-P5x cells, with rucaparib 20 µM, 100% = cells with rucaparib alone) 101% | viability ([13]; at 0.00488 µM, OCI-P5x cells, without rucaparib) 108% | viability ([13]; at 0.0195 µM, OCI-C5x cells, with rucaparib 10 µM, 100% = cells with rucaparib alone) 115% | viability ([13]; at 0.0195 µM, OCI-C5x cells, without rucaparib) 113% | viability ([13]; at 0.0195 µM, OCI-P5x cells, with rucaparib 20 µM, 100% = cells with rucaparib alone) 108% | viability ([13]; at 0.0195 µM, OCI-P5x cells, without rucaparib) 109% | viability ([13]; at 0.0781 µM, OCI-C5x cells, with rucaparib 10 µM, 100% = cells with rucaparib alone) 146% | viability ([13]; at 0.0781 µM, OCI-C5x cells, without rucaparib) 149% | viability ([13]; at 0.0781 µM, OCI-P5x cells, with rucaparib 20 µM, 100% = cells with rucaparib alone) 107% | viability ([13]; at 0.313 µM, OCI-C5x cells, with rucaparib 10 µM, 100% = cells with rucaparib alone) 172% | viability ([13]; at 0.313 µM, OCI-C5x cells, without rucaparib) 147% | viability ([13]; at 1.25 µM, OCI-C5x cells, with rucaparib 10 µM, 100% = cells with rucaparib alone) 157% | viability ([13]; at 1.25 µM, OCI-C5x cells, without rucaparib) 110% | remaining NAD [14] 10 nM
1.15: fold change [11, 18]
3090: cell count [11, 19]
1.24: normalised cell number [10, 15]
0.88: normalised cell number [10, 16]

CCN(C)C(=O)Oc1cccc([C@H](C)N(C)C)c1
99%: viability [1]
10100: cell count [11, 19]
-0.737 and -0.15: z-score [12, 22]
11400: cell count [11, 20]
0.4%: nuclear beta-catenin stimulation ([2]; stimulation, at 2 µM)
1.24: normalised cell number [10, 15]
inactive: parasite load remaining [1] 32.3% | nuclear beta-catenin stimulation ([2]; at 10 µM) -0.2% | insulin secretion stimulation [3] 6.4% | viability decrease [4] 5.7% | tube area decrease [5] -0.5% | GLP1 secretion stimulation [6] 2.5% | inhibition of viability [7] 25.9% | viability decrease (inhibition) [8] 17.2% | viability decrease (inhibition) [9] 0.2% | red/green cell ratio (normalised) [10] 1.13 | fold change [11, 17] 0.884 | z-score [12, 21] -0.629 and -0.546
1.4: normalised cell number [10, 16]
1.13: fold change [11, 18]

Cn1c(=O)c2c(ncn2CC2OCCO2)n(C)c1=O
9320 and 10900: cell count [11, 20]
inactive: parasite load remaining [1] 22.8% | nuclear beta-catenin stimulation ([2]; at 10 µM) 2.7% | insulin secretion stimulation [3] -2.4% | viability decrease [4] -0.95% | tube area decrease [5] -3.4% | GLP1 secretion stimulation [6] -1.2% | inhibition of viability [7] 16.1% | viability decrease (inhibition) [8] 46.8% | viability decrease (inhibition) [9] 11.7% | red/green cell ratio (normalised) [10] 0.85 | fold change [11, 17] 0.901 and 0.895 | z-score [12, 21] -0.299 and -0.511 and 0.326 | remaining NAD [14] 10 nM
1.1%: nuclear beta-catenin stimulation ([2]; stimulation, at 2 µM)
112%: viability [1]
0.98: normalised cell number [10, 16]
0.475 and 1.33: fold change [11, 18]
1.16: normalised cell number [10, 15]
-0.174 and -0.641 and -0.268: z-score [12, 22]
8400 and 9760: cell count [11, 19]
